Screening results: PubChem BioAssay, The Scripps Research Institute Molecular Screening Center
A selection: hits, their analogues and other compounds. The true share with any hit is near 1.8%.
Fam108B inh: blocks mouse Fam108B hydrolase in RBBP9 counter-screen. AID 1947. inhibition, % at 9.51 µM. recombinant Fam108B, FP-Rh probe fluorescence polarization. hit rate 0.33% among 300,000;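 active means inhibition above the screen mean inhibition plus 3 SD, computed separately per campaign, cut at about 18% in these data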;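 further: inhibitors lower polarization as less probe binds the enzyme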
LYPLA1 counter: LYPLA1 (human) inhibition in PME1 counter-screen; O75608; recombinant LYPLA1, FP-Rh probe fluorescence polarization; inhibition, % at 5.9 µM; hit rate 0.16% among 320,000; AID 2174;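 active means inhibition above the mean of all tested compounds plus 3 SD, set per campaign, cut at about 14% in these data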;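 further: inhibitors block serine hydrolase probe labeling of LYPLA1 so polarization falls; 0% = enzyme with DMSO and 100% = wells lacking LYPLA1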
Target sequence (O75608 whole entry, looked up): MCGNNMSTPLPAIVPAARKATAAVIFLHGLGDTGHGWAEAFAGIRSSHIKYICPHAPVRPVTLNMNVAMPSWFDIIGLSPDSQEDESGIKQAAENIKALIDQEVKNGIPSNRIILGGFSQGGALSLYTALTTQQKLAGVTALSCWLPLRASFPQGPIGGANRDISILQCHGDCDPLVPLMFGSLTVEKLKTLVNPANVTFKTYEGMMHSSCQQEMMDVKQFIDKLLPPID
GSTO1 inh: blocks human GSTO1 in RBBP9 counter-screen. P78417. AID 1974. recombinant GSTO1, activity-based probe fluorescence polarization. inhibition, % at 5.96 µM. hit rate 1.1% among 300,000;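 active means inhibition above the campaign mean inhibition plus 3 SD, cut at about 35% in these data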;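 further: 0% = GSTO1-1 with DMSO and 100% = wells lacking GSTO1-1 enzyme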
Target sequence (P78417 whole entry, looked up): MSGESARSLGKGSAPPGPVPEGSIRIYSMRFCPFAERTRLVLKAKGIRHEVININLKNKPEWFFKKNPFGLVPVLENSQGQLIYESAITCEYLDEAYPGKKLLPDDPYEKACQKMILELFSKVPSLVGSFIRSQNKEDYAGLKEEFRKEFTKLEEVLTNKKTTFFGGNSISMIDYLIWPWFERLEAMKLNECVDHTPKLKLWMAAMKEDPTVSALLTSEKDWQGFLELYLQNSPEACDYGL
PAD4 inh: blocks human protein arginine deiminase 4; recombinant PAD4, RCA probe fluorescence polarization; hit rate 0.41% among 330,000; inhibition, % at 6.36 µM; Q9UM07;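 active means percent inhibition above a cutoff equal to the mean of all tested compounds plus 3 SD, cut at about 15% in these data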;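 further: 0% = PAD4 with RCA probe and DMSO and 100% = probe without PAD4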
LYPLA2 counter: LYPLA2 (human) inhibition in PME1 counter-screen; recombinant LYPLA2, FP-Rh probe fluorescence polarization; inhibition, % at 5.9 µM; hit rate 0.38% among 320,000;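 active means inhibition above the screen-wide mean plus 3 SD, limit set per campaign, cut at about 26% in these data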;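 further: 0% = LYPLA2 with DMSO and 100% = wells lacking LYPLA2 enzyme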
Target sequence (O95372 whole entry, looked up): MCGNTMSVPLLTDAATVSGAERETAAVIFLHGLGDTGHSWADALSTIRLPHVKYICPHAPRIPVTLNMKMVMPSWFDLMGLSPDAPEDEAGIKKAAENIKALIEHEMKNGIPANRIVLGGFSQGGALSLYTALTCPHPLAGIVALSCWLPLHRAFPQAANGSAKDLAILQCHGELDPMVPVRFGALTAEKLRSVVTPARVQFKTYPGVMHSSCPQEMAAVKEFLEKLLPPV
PME-1 primary: blocks human protein phosphatase methylesterase 1. Q9Y570. recombinant PME-1, FP-Rh probe fluorescence polarization. inhibition, % at 5.9 µM. hit rate 0.53% among 320,000;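 active means inhibition above the campaign mean of all compounds plus 3 SD, cut at about 26% in these data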;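 further: competitive labeling of PME-1 active site by serine hydrolase directed probe; 0% = PME-1 with DMSO and 100% = wells lacking PME-1 enzyme; inhibitors block probe labeling so polarization falls and inhibition rises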
Fam108b inh conf: Fam108b (mouse) hydrolase inhibition, confirmation assay; shares compounds with Fam108B inh; recombinant Fam108b, FP-Rh probe fluorescence polarization; inhibition, % at 9.51 µM; hit rate 44% among 930; AID 1978;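 active means inhibition above a limit from the primary screen, the mean over all compounds plus 3 SD, cut at about 19% in these data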;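 further: 0% = median of active Fam108b wells and 100% = catalytically dead S170A mutant; inhibitors free the probe so polarization falls as inhibition rises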
Fam108b ABPP HTS: mouse ABHD17B inhibition. inhibition, % at 20 µM. shares compounds with Fam108B inh. AID 588649. hit rate 44% among 260. recombinant Fam108b, gel-based ABPP, fluorophosphonate probe; in the data active means inhibition above about 40%
GSTO1 confirm: confirmation of human GSTO1 inhibitors | AID 2176 | hit rate 54% among 2,400 | inhibition, % at 5.96 µM | recombinant GSTO1, probe fluorescence polarization | shares compounds with GSTO1 inh;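 active means inhibition above the primary screen's cutoff, its mean inhibition plus 3 SD, cut at about 35% in these data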;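 further: loss of polarization as inhibitors block binding of rhodamine sulfonate ester activity probe; 0% = GSTO1 with DMSO and 100% = wells lacking GSTO1 enzyme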
LYPLA1 confirm: counter-screen for PME1 inhibitors: confirmation of human LYPLA1 inhibitors; shares compounds with LYPLA1 counter; recombinant LYPLA1, FP-Rh probe fluorescence polarization; inhibition, % at 5.9 µM; hit rate 69% among 480; AID 2233;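 active means mean inhibition across replicates above the hit cutoff set in the primary screen, cut at about 15% in these data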;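 further: loss of FP-Rh probe labeling of LYPLA1 seen as lower polarization; 0% = LYPLA1 with DMSO and 100% = wells lacking LYPLA1 enzyme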
LYPLA2 conf: LYPLA2 (human) inhibition, confirmation counter-screen | shares compounds with LYPLA2 counter | recombinant LYPLA2, FP-Rh probe fluorescence polarization | inhibition, % at 5.9 µM | hit rate 72% among 1,100;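 active means mean inhibition across replicates above the hit cutoff set in the primary screen, cut at about 26% in these data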;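 further: blocked labeling of the enzyme by serine hydrolase FP-Rh probe lowers polarization; 0% = enzyme with DMSO and 100% = wells lacking LYPLA2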
PAD4 confirm: PAD4 (human) inhibition, confirmed; recombinant PAD4, RCA probe fluorescence polarization; inhibition, % at 6.36 µM; AID 488796; shares compounds with PAD4 inh; hit rate 28% among 1,200;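 active means mean inhibition across replicates above the hit cutoff set by the earlier primary screen, cut at about 15% in these data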;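 further: inhibitors block active-site labeling by the probe so polarization falls; 0% = PAD4 with probe and DMSO and 100% = probe without PAD4 enzyme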
* hit, by the source's call; x = no result shown.

SMILES	Fam108B inh	LYPLA1 counter	GSTO1 inh	PAD4 inh	LYPLA2 counter	PME-1 primary	Fam108b inh conf	Fam108b ABPP HTS	GSTO1 confirm	LYPLA2 conf	PAD4 confirm	others
Cc1ccc2c(c1)-n1c(nc3ccccc3c1=O)C(Cc1ccccc1)NC2=O (configuration not stated)	x	x	x	-3	x	x	x	x	x	x	x
Cc1cc(C)c(NC(=O)CSc2ccc(-c3cccnc3)nn2)c(C)c1	1	2	8	1	-3	7	x	x	x	x	x
COC(=O)[C@H](Cc1c[nH]c2ccccc12)NC(=O)CCCc1c[nH]c2ccccc12	5	0	5	-2	4	3	x	x	x	x	x
COc1ccc(NC(=O)Nc2ccc(F)cc2)c(C)c1	-2	-3	20	-11	5	-6	x	x	x	x	x
COc1cccc2c1C(=O)c1c(O)c3c(c(O)c1C2=O)C[C@@](O)(C(C)=O)C[C@@H]3O[C@H]1C[C@H](N)[C@H](O)[C@H](C)O1	x	x	x	x	x	x	x	0	x	x	x
CCCN(Cc1nc2cc(Cl)ccc2c(=O)[nH]1)C(=O)c1ccc(S(=O)(=O)N2CCCC2)cc1	x	1	x	-4	3	16	x	x	x	x	x
Nc1ccc(O)c([N+](=O)[O-])c1	x	3	x	-8	3	-6	x	x	x	x	x
CCn1c(CSc2nnc(-c3ccncc3)n2CCOC)nc2cc(C(=O)O)ccc21	25*	31*	20	48*	39*	32*	35*	25	x	34*	58*	LYPLA1 confirm=34*
Cn1c(=O)c(N)c2c3c(c(Br)ccc31)C(=O)c1ccccc1-2	29*	17*	29	106*	29*	37*	26*	x	x	x	126*	LYPLA1 confirm=21*
CCCCc1cc(=O)oc2c(C)c(OCC(=O)NCC3CCC(C(=O)O)CC3)ccc12 (configuration not stated)	3	0	-2	0	11	1	x	x	x	x	x
Nc1cc(C(=O)O)c(N)c2c1C(=O)c1ccccc1C2=O	73*	36*	29	4	53*	86*	84*	40*	x	45*	x	LYPLA1 confirm=31*
Cn1c(=O)c(NCCc2ccccc2)c2c3c(cccc31)C(=O)c1ccccc1-2	156*	148*	156*	151*	174*	191*	178*	0	118*	170*	x	LYPLA1 confirm=130*
O=c1[nH]c(Nc2ccccc2)cc2ccccc12	24*	4	80*	65*	7	9	37*	0	47*	x	18*
CCCCn1c(NS(=O)(=O)c2ccccc2)c(S(=O)(=O)c2ccc(C)cc2)c2nc3ccccc3nc21	54*	64*	92*	66*	56*	28*	2	x	83*	91*	-5	LYPLA1 confirm=82*
O=[N+]([O-])c1cc(Br)c(O)c(C=Nc2ccc(N3CCOCC3)cc2)c1	6	-1	72*	54*	6	-2	x	x	-14	x	-1
CC1CCCN(S(=O)(=O)c2cccc(C(=O)OCC(=O)N(C)Cc3c(F)cccc3Cl)c2)C1 (configuration not stated)	x	x	x	6	x	x	x	x	x	x	x
Cc1coc2c1C(=O)C(=O)c1c-2ccc2c(C)cccc12	19*	10	97*	-4	39*	8	15	x	57*	9	x
CC1(C)CC(=O)C2=C(C1)N(CCN1CCOCC1)C1=C(C(=O)CC(C)(C)C1)C2c1ccc(Cl)cc1	-6	-1	-6	-2	3	5	x	x	x	x	x
COc1ccc(-n2nnnc2SCC(=O)Nc2nnc(C)s2)cc1OC	-1	-5	5	-1	1	-8	x	x	x	x	x
COc1ccc(-c2cn(Cc3ccc(C(N)=O)cc3)c(-c3ccc(Cl)nc3)n2)cc1	-2	-2	1	-3	1	-2	x	x	x	x	x
Cc1cc(N2C(=O)CC(N3CCN(C(c4ccccc4)c4ccccc4)CC3)C2=O)no1 (configuration not stated)	-6	5	3	-2	-1	3	x	x	x	x	x
CC(=O)Nc1ccc(NS(=O)(=O)c2ccccc2)c2ccccc12	1	0	4	-5	0	-3	x	x	x	x	x
COc1cc2cccc(OC)c(=O)c2c(O)c1OC	-4	-2	0	3	-5	-1	x	x	x	x	x
Oc1ccc(N=Cc2ccc(-c3cccs3)s2)cc1	28*	10	82*	18*	29*	51*	62*	0	6	8	7
COc1cc2c(cc1OC)C1(CCCC1)CNC2c1cccc([N+](=O)[O-])c1 (configuration not stated)	0	2	-6	-2	21	2	x	x	x	x	x
SMILES	Fam108B inh	LYPLA1 counter	GSTO1 inh	PAD4 inh	LYPLA2 counter	PME-1 primary	Fam108b inh conf	Fam108b ABPP HTS	GSTO1 confirm	LYPLA2 conf	PAD4 confirm	others
CCn1c(CSc2nnc3ccccn23)nc2cc(C(=O)O)ccc21	50*	39*	29	47*	43*	41*	55*	0	x	51*	77*	LYPLA1 confirm=52*
C=CCn1c(NS(=O)(=O)c2ccccc2)c(S(=O)(=O)c2ccc(C)cc2)c2nc3ccccc3nc21	74*	80*	101*	76*	82*	33*	5	x	88*	90*	14	LYPLA1 confirm=66*
COc1cc([C@H]2Oc3cc([C@H]4Oc5cc(O)cc(O)c5C(=O)[C@@H]4O)ccc3O[C@@H]2CO)ccc1O	0	21*	7	-3	70*	1	x	x	x	75*	x	LYPLA1 confirm=37*
COc1ccc2noc3c2c1C(=O)c1ccccc1-3	20*	25*	20	143*	29*	26*	23*	x	x	23	144*	LYPLA1 confirm=21*
O=C1OC(Nc2cc(Br)cc3cccnc23)c2ccccc21 (configuration not stated)	47*	11	86*	61*	17	28*	7	x	x	x	-6
CN(c1ccccc1)S(=O)(=O)c1ccc(NC(=O)c2ccc(-c3ccccc3)cc2)cc1	45*	22*	-23	0	30*	64*	80*	95*	x	35*	x	LYPLA1 confirm=26*
O=C(CSc1c(F)c(F)cc(F)c1F)Nc1ccc(C2SCCS2)cc1	137*	105*	2	0	132*	145*	150*	0	x	0	x	LYPLA1 confirm=0
CCNc1ccc2noc3c2c1C(=O)c1ccccc1-3	115*	108*	94*	112*	118*	111*	149*	95*	76*	112*	102*	LYPLA1 confirm=108*
N#Cc1c(N2CCCC2)nc(N)c2c(N)nc(N3CCCC3)cc12	58*	7	93*	48*	14	21	126*	0	91*	x	43*
